This is a sample that favours compounds with a hit; in the whole collection about 4.6% have one here.
D1 antag: antagonists of human D1 dopamine receptor; P21728; HEK293 TREx D1 cells, calcium flux, dopamine EC80; hits give low values; activity change, negative = inhibition, % at 10 µM; 360,000 tested, 3.2% active; AID 504652; in the data active means activity change below about -30%; further: on the % scale 0 is the no-effect control and ±100 the full control effect
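Antagonism measured as reduced calcium response to an EC80 dopamine addition following 180 s compound pre-read; cells were inducible HEK293 Trex D1 plated overnight at 30 C, read kinetically at 1 cycle/sec.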
TRHR ag: TRH receptor (human) agonism; AID 493084; 360,000 tested, 0.18% active; activation, % at 2 µM; P34981; TRHR cells, calcium flux fluo-8, FDSS agonist mode; further: 0% is about no effect
Target sequence (P34981 whole entry, looked up): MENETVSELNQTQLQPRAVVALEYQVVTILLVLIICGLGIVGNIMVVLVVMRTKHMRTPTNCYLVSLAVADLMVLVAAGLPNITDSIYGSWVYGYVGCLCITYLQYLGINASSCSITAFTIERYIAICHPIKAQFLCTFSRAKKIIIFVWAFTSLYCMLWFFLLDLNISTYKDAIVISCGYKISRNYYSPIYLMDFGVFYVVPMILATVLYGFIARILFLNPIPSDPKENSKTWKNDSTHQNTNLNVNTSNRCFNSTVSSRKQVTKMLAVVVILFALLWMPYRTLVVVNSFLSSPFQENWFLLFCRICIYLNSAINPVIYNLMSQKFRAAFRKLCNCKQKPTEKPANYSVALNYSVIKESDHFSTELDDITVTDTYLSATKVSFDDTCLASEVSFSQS
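Steps: seed TRHR cells overnight; add fluo-8 no-wash Ca dye, RT 30 min–1.5 h; record 10 s baseline; pin-transfer compounds; monitor fluorescence 1 cycle/s for the agonist window. Calcium increases flag candidate agonists.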
D1 ag: agonists of human D1 dopamine receptor; P21728; HEK293 T-REx D1 cells, calcium flux, agonist mode; activation, % at 2 µM; 360,000 tested, 1% active; AID 504660; further: 0% is about no effect
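Tetracycline-induced HEK293 TREx D1 cells, force-coupled to calcium signalling, were dye-loaded with a no-wash calcium kit. Compound was pin-added after a 10 s baseline. Fluorescence was read kinetically at 1 cycle/s for 180 s, with calcium rises flagged as agonism.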
TRHR enhancer: allosteric enhancers of human TRH receptor; enhancement, % at 2 µM; 360,000 tested, 0.66% active; P34981; TRHR cells, fluo-8 calcium fluorescence, EC20 TRH enhancement; in the data active means enhancement above about 30%; further: 0% is about no effect
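TRHR-expressing cells loaded with fluo-8 calcium dye were read kinetically (ex 480/em 530) during compound addition, then stimulated with an EC20 of TRH (10 nM final). Enhancement of the Gq-mediated intracellular calcium response was scored.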
D1 PAM: human D1 dopamine receptor positive modulation | P21728 | AID 504651 | potentiation, % at 10 µM | 360,000 tested, 0.036% active | HEK293 TREx D1 cells, calcium flux, dopamine EC20 potentiation; in the data active means potentiation above about 30%; further: 0% is about no effect
* = called active by the depositor; ! = a repeat was not active. Unless noted, no stated cut-off is given here; in the data, active means activation above about 30%; inactive means the rest.

How did COc1ccc(-c2noc(-c3ccc(N4CCCC4)c([N+](=O)[O-])c3)n2)cc1 do in these assays?
D1 antag: 13.9; TRHR ag: -0.8; D1 ag: 10.6; TRHR enhancer: -2.5; D1 PAM: -4.2

Results for C/C(=N\NC(=O)c1nn(C)c(C)c1Br)c1ccc(NC(=O)c2ccoc2C)cc1 ?
D1 antag: -1.6; TRHR ag: -0.9; D1 ag: 2.2; TRHR enhancer: 30.9*; D1 PAM: -0.1

How did O=C(COc1ccc(F)cc1)Nc1ccc(S(=O)(=O)N(Cc2ccccc2)c2ccccc2)cc1 do in these assays?
D1 antag: -4.0; TRHR ag: -0.5; D1 ag: 26.7; TRHR enhancer: -1.2; D1 PAM: -0.1

How did O=C1C(Cl)=C(N2CCCC2)C(=O)N1c1ccc(F)cc1 do in these assays?
D1 antag: -32.6*; TRHR ag: -0.1; D1 ag: 8.9; TRHR enhancer: 0.5; D1 PAM: -5.3

Results for CCCCCn1c(=O)[nH]c2cc(C(=O)NCCCN(C)Cc3ccccc3)ccc2c1=O ?
D1 antag: 20.5; TRHR ag: 2.5; D1 ag: 3.8; TRHR enhancer: 2.9; D1 PAM: -8.6

How did Cc1cc2oc(=O)cc(CN3CCN(S(=O)(=O)c4cccs4)CC3)c2cc1C do in these assays?
D1 antag: -44.0*; TRHR ag: -0.3; D1 ag: 2.0; TRHR enhancer: -4.8; D1 PAM: -5.8

Results for Cn1c(-c2c(N)n(C3CCCC3)c3nc4ccccc4nc23)nc2ccccc21 ?
D1 antag: -16.5; TRHR ag: 16.3; D1 ag: 52.8*; TRHR enhancer: 16.6; D1 PAM: -4.7

Results for CC(=O)CSc1ccc(-c2nc3ccccc3[nH]2)cn1 ?
D1 antag: 10.2; TRHR ag: 0.3; D1 ag: -0.2; TRHR enhancer: 0.6; D1 PAM: -7.0

What do the screens show for `COC(=O)N/N=C/c1cc(N=Nc2ccccc2)ccc1O`?
D1 antag: -33.9*; TRHR ag: -0.3; D1 ag: 5.3; TRHR enhancer: -7.3; D1 PAM: -6.3

Results for Cc1ccc(OCC(=O)Nc2ccc(S(=O)(=O)N(C)C3CCN(C)CC3)cc2)c(C)c1 ?
D1 antag: -24.0; TRHR ag: 0.6; D1 ag: 19.7; TRHR enhancer: -2.4; D1 PAM: -11.4

Results for COc1cccc(OC)c1C(=O)Nc1cc2c(cc1N1CCOCC1)n(C)c(=O)n2C ?
D1 antag: -4.3; TRHR ag: 0.3; D1 ag: 2.8; TRHR enhancer: 8.4; D1 PAM: -2.2

Results for CCc1ccc(-c2cc(C(=O)N/N=C/c3ccccn3)[nH]n2)cc1 ?
D1 antag: 1.0; TRHR ag: -0.1; D1 ag: -0.3; TRHR enhancer: 3.2; D1 PAM: 1.7

What do the screens show for `CC(C)(C)C(=O)Nc1ccc2nc(SCCOc3ccccc3Cl)sc2c1`?
D1 antag: -0.9; TRHR ag: -1.0; D1 ag: 30.1*; TRHR enhancer: 6.8; D1 PAM: 3.5

How did O=C(O)CSCC(=O)N(Cc1ccccc1)c1nc(-c2ccccc2)c(-c2ccccc2)s1 do in these assays?
D1 antag: -39.4*; TRHR ag: -1.7; D1 ag: 8.8; TRHR enhancer: 4.2; D1 PAM: -15.2

Results for O=C(NCc1ccccc1)c1ccc(-c2ccccc2C(F)(F)F)o1 ?
D1 antag: -7.6; TRHR ag: -0.3; D1 ag: 12.7; TRHR enhancer: 3.4; D1 PAM: -5.8

How did Cc1cc2c(s1)c1cnn(Cc3cc(C(F)(F)F)ccc3F)c(=O)c1n2C do in these assays?
D1 antag: 21.3; TRHR ag: -0.1; D1 ag: 5.1; TRHR enhancer: 0.5; D1 PAM: -4.3

How did CCCCN(CCCNC(=O)C1CCN(S(=O)(=O)N2CCOCC2)CC1)c1ccccc1 do in these assays?
D1 antag: -35.2*; TRHR ag: -0.6; D1 ag: 3.1; TRHR enhancer: -4.0; D1 PAM: -4.3

How did O=[S+]([O-])(c1ccc2c(c1)OCCO2)N1CCN([S+](=O)([O-])c2c(O)cc(F)cc2F)CC1 do in these assays?
D1 antag: -48.4*; TRHR ag: 1.8; D1 ag: -0.6; TRHR enhancer: -5.6; D1 PAM: -9.8

Results for CC(=O)c1c(C)oc2c(Br)cc(NS(=O)(=O)c3ccc(Br)cc3)cc12 ?
D1 antag: -46.7*; TRHR ag: -0.1; D1 ag: 3.7; TRHR enhancer: -0.8; D1 PAM: -7.5

What do the screens show for `Cc1ccc(C)c(N2CCN(CCCNC(=O)c3cnn(-c4ccccc4)c3C3CCN(C(=O)OC(C)(C)C)CC3)CC2)c1`?
D1 antag: -42.4*; TRHR ag: -1.2; D1 ag: 13.6; TRHR enhancer: -15.6; D1 PAM: -7.6

How did O=C(Nc1cccc2cccnc12)c1ccc(Br)cc1 do in these assays?
D1 antag: 11.5; TRHR ag: 0.6; D1 ag: 8.3; TRHR enhancer: -4.7; D1 PAM: 2.9

Results for COCCCNC(=O)Cn1c(=O)n(-c2ccc(C)cc2)c(=O)c2c1c1cc(C)ccc1n2C ?
D1 antag: 9.2; TRHR ag: -0.2; D1 ag: -1.4; TRHR enhancer: -4.8; D1 PAM: -0.9

What do the screens show for `Cc1cc2oc(=O)cc(CN3CCCCC3)c2cc1C`?
D1 antag: -8.9; TRHR ag: -0.2; D1 ag: 0.7; TRHR enhancer: -2.1; D1 PAM: 1.2

How did COC(=O)C1=NN(C(=O)c2ccccc2)C(C)(O)C1 (stereo not drawn) do in these assays?
D1 antag: 2.4; TRHR ag: -1.1; D1 ag: 2.6; TRHR enhancer: 2.5; D1 PAM: 0.6

How did CCOC(=O)c1c(C)[nH]c(CCC(=O)NCCCN2CCN(c3ccccc3F)CC2)c1C do in these assays?
D1 antag: -24.0; TRHR ag: 0.4; D1 ag: 1.3; TRHR enhancer: 2.5; D1 PAM: -5.3

What do the screens show for `Cc1[nH]nc2c1C1(CCOC1C)C(C#N)=C(N)O2` (stereo not drawn)?
D1 antag: -35.3*; TRHR ag: 1.1; D1 ag: 3.1; TRHR enhancer: -0.8; D1 PAM: -4.3

What do the screens show for `CC(C)CCNC(=S)Nc1ccc([N+](=O)[O-])cc1`?
D1 antag: -45.6*; TRHR ag: 3.2; D1 ag: 34.3*; TRHR enhancer: -10.9; D1 PAM: -3.1

Results for COc1cccc(N2CCN(C(=O)c3cc4c(=O)n(Cc5cccs5)ccc4nc3C)CC2)c1 ?
D1 antag: 7.3; TRHR ag: -0.1; D1 ag: 1.8; TRHR enhancer: 0.3; D1 PAM: 1.3

How did CCOC(=O)c1ccc(-n2nc(C)cc2C)cc1 do in these assays?
D1 antag: 4.9; TRHR ag: -0.5; D1 ag: 1.8; TRHR enhancer: 0.0; D1 PAM: -6.2

Results for O=C(Nc1nnc(C2=COCCO2)o1)c1ccc(Br)cc1 ?
D1 antag: -34.0*; TRHR ag: -0.5; D1 ag: 0.1; TRHR enhancer: -3.3; D1 PAM: -6.4
